# According to PubChem BioAssay AID651925 (Vanderbilt Specialized Chemistry Center, 2012):
# Active and inactive are the calls of the source. How the calls were made is not given here.
# Molecular target: Muscarinic acetylcholine receptor M4 (Homo sapiens) (UniProt P08173)
# Experiment: ACh response enhancement at M4 – CHO cells, human M4, selectivity assay for M5 PAM project (AID 651925)
# Muscarinic acetylcholine receptor M4 (Homo sapiens), sequence (P08173 whole entry, looked up): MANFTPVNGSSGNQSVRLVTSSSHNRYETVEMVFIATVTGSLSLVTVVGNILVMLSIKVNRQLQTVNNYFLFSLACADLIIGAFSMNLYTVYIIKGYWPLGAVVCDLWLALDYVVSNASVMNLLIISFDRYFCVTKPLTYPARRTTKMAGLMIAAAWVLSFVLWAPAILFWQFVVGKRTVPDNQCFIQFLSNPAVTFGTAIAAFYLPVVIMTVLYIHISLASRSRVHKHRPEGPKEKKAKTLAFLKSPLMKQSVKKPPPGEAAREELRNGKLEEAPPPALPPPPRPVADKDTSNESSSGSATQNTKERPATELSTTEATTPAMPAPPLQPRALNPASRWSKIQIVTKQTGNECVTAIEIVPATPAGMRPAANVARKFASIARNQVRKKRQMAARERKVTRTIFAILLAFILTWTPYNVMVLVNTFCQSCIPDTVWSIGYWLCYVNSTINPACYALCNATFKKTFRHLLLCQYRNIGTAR
smiles,measurement,value
O=C1C(=O)N(CCOc2ccccc2)c2ccc(OC(F)(F)F)cc21,outcome,inactive
